In all, about 8,300 sequences were measured (“log2 fold change of degron read counts, EGFP-low vs EGFP+ sorted cells (limma voom), compound-induced degradation”: median about -1.1, highest 2% from about 3.2 on). The sample holds the highest values, similar sequences and a random draw of the others, so the mix is not that of the screen.

In the assay the target is T1, CRBN, Q96SW2.
T1 chain: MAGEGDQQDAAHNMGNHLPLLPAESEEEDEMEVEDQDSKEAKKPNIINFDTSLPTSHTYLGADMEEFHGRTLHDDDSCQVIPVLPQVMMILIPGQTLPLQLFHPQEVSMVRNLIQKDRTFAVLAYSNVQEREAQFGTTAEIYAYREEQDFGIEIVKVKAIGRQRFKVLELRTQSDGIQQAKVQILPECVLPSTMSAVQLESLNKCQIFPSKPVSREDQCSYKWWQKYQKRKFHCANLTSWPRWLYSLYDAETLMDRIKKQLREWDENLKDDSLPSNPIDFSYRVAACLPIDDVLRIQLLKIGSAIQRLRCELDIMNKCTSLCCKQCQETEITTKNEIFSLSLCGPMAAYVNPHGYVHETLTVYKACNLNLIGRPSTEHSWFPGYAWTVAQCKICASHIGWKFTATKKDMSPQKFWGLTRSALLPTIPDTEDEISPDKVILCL
As to the kind of experiment: log2 fold change of degron read counts, EGFP-low vs EGFP+ sorted cells (limma voom), compound-induced degradation; higher = more compound-induced degradation of the degron-EGFP fusion; degrons are variants of IKZF1/3 zinc finger 2; compound dose not given here. To be noted: Jurkat, 18 h.

Where [1] appears, read: compound: compound 19 (5-tert-butyl-thalidomide).
Where [2] appears, read: compound: compound 22 (5-morpholino-thalidomide).
Setting [3] is: compound: compound 33 (diphenyl IMiD analogue).
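Note: pooled lentiviral library of zinc finger degron-EGFP fusions in mCherry-positive Jurkat cells, FACS-sorted after compound exposure, with degron abundance counted by next-generation sequencing.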

Regarding FICNQCGAMFTQKGNLLRHIKL [46F_47I_49N_50Q_52G_53A_54M_55F_67L_, Q9UKT9], the “log2 fold change of degron read counts” value is, setting by setting: under setting [1], -2.72; under setting [2], -2.75; under setting [3], -0.507; (compound: thalidomide) -1.6.
For FSCPICGHCFTQKGNLLRHIKL [46F_47S_49P_50I_52G_53H_54C_55F_67L_, Q9UKT9], the “log2 fold change of degron read counts” value is -2.27 under setting [1], -2.66 under setting [2], -1.41 under setting [3] and -1.81 (compound: thalidomide).
For FLCNICGAHFTQKGNLLRHIKL [46F_47L_49N_50I_52G_53A_54H_55F_67L_, Q9UKT9], in that order: -1.65, -2, -0.489 and -0.376.
For FFCSVCGHTFTQKGNLLRHIKL [46F_47F_49S_50V_52G_53H_54T_55F_67L_, Q9UKT9], in that order: -1.42, -2.35, -2.3 and -2.45.
For FNCNQCGAKFTQKGNLLRHIKL [46F_47N_49N_50Q_52G_53A_54K_55F_67L_, Q9UKT9], in that order: -2.03, -2.67, -2.17 and -1.99.
FQCNQCGHYFTQKGNLLRHIKL [46F_47Q_49N_50Q_52G_53H_54Y_55F_67L_, Q9UKT9]: the “log2 fold change of degron read counts” value runs as follows: under setting [1], -3.07; under setting [2], -2.91; under setting [3], -2.9; (compound: thalidomide) -2.48.
For FYCNQCGATFTQKGNLLRHIKL [46F_47Y_49N_50Q_52G_53A_54T_55F_67L_, Q9UKT9], in that order: -1.8, -0.678, -1.33 and -2.43.
Turning to FHCDQCGAWFTQKGNLLRHIKL [46F_47H_49D_50Q_52G_53A_54W_55F_67L_, Q9UKT9], the “log2 fold change of degron read counts” value runs as follows: under setting [1], -2.39; under setting [2], -3.42; under setting [3], -2.72; (compound: thalidomide) -2.68.
On the same counts, the results for FYCEICGRDFTQKGNLLRHIKL [46F_47Y_49E_50I_52G_53R_54D_55F_67L_, Q9UKT9] are -2.29, -2.76, -1.95 and -2.67.
On the same counts, the results for FQCDQCGAQFTQKGNLLRHIKL [46F_47Q_49D_50Q_52G_53A_54Q_55F_67L_, Q9UKT9] are -2.81, -1.76, -1.35 and 0.414.
On the same counts, the results for FFCEICGHMFTQKGNLLRHIKL [46F_47F_49E_50I_52G_53H_54M_55F_67L_, Q9UKT9] are -1.68, -2.18, -1.72 and -2.01.
FECNQCGAYFTQKGNLLRHIKL [46F_47E_49N_50Q_52G_53A_54Y_55F_67L_, Q9UKT9]: the “log2 fold change of degron read counts” value was -2.64 under setting [1], -2.84 under setting [2], -1.48 under setting [3] and -1.4 (compound: thalidomide).
For the sequence FMCEICGHVFTQKGNLLRHIKL [46F_47M_49E_50I_52G_53H_54V_55F_67L_, Q9UKT9], the “log2 fold change of degron read counts” value was -2.94 under setting [1], -3.04 under setting [2], -2.18 under setting [3] and -2.54 (compound: thalidomide).
Turning to FKCNICGAWFTQKGNLLRHIKL [46F_47K_49N_50I_52G_53A_54W_55F_67L_, Q9UKT9], the “log2 fold change of degron read counts” value is -1.98 under setting [1], -2.92 under setting [2], -2.11 under setting [3] and -1.78 (compound: thalidomide).
In the case of FCCPICGADFTQKGNLLRHIKL [46F_47C_49P_50I_52G_53A_54D_55F_67L_, Q9UKT9], the “log2 fold change of degron read counts” value by setting is: under setting [1], 1.61; under setting [2], 1.1; under setting [3], 1.77; (compound: thalidomide) 1.6.
For FLCPICGAPFTQKGNLLRHIKL [46F_47L_49P_50I_52G_53A_54P_55F_67L_, Q9UKT9], in that order: 2.02, 2.98, 2.65 and 3.18.
For FCCPICGAPFTQKGNLLRHIKL [46F_47C_49P_50I_52G_53A_54P_55F_67L_, Q9UKT9], in that order: 3.65, 3.16, 2.16 and 2.67.
On the same counts, the results for FDCPICGAPFTQKGNLLRHIKL [46F_47D_49P_50I_52G_53A_54P_55F_67L_, Q9UKT9] are 2.88, 1.73, 1.54 and 2.15.
In the case of FYCPICGADFTQKGNLLRHIKL [46F_47Y_49P_50I_52G_53A_54D_55F_67L_, Q9UKT9], the “log2 fold change of degron read counts” value is 1.73 under setting [1], 1.44 under setting [2], 1.25 under setting [3] and -0.522 (compound: thalidomide).
On the same counts, the results for FYCPICGAPFTQKGNLLRHIKL [46F_47Y_49P_50I_52G_53A_54P_55F_67L_, Q9UKT9] are 3.63, 3.27, 2.84 and 2.2.
On the same counts, the results for FCCNICGAPFTQKGNLLRHIKL [46F_47C_49N_50I_52G_53A_54P_55F_67L_, Q9UKT9] are 3.01, 2.73, 1.32 and 1.86.
On the same counts, the results for FVCPICGAPFTQKGNLLRHIKL [46F_47V_49P_50I_52G_53A_54P_55F_67L_, Q9UKT9] are 2.4, 3.68, 2.3 and 3.49.
With FYCPICGAKFTQKGNLLRHIKL [46F_47Y_49P_50I_52G_53A_54K_55F_67L_, Q9UKT9], the “log2 fold change of degron read counts” value worked out at 2.61 under setting [1], 3.07 under setting [2], 1.08 under setting [3] and 0.503 (compound: thalidomide).
For FCCDICGAMFTQKGNLLRHIKL [46F_47C_49D_50I_52G_53A_54M_55F_67L_, Q9UKT9], in that order: 0.674, 0.00358, 0.721 and -0.808.
For FWCNVCGACFTQKGNLLRHIKL [46F_47W_49N_50V_52G_53A_54C_55F_67L_, Q9UKT9], in that order: 1.84, 2.89, 1.57 and -0.431.
Consider FYCNQCGHAFTQKGNLLRHIKL [46F_47Y_49N_50Q_52G_53H_54A_55F_67L_, Q9UKT9], for which the “log2 fold change of degron read counts” value under setting [1] was -2.34, the “log2 fold change of degron read counts” value under setting [2] is -2.37, the “log2 fold change of degron read counts” value under setting [3] is -2.98 and the “log2 fold change of degron read counts” value (compound: thalidomide) was -2.66.
On the same counts, the results for FLCDICGASFTQKGNLLRHIKL [46F_47L_49D_50I_52G_53A_54S_55F_67L_, Q9UKT9] are 0.329, -1.41, 0.103 and -0.525.
On to FNCDICGAEFTQKGNLLRHIKL [46F_47N_49D_50I_52G_53A_54E_55F_67L_, Q9UKT9], for which the “log2 fold change of degron read counts” value by setting is: under setting [1], 0.228; under setting [2], -1.87; under setting [3], -2.21; (compound: thalidomide) -2.45.

The record behind these values is the supplement of paper PMC12645437, “Orthogonal IMiD-Degron Pairs Induce Selective Protein Degradation in Cells” (ACS Chemical Biology, 2025).
